uPA generation – qHTS for Inhibitors of Cell Surface uPA Generation | 330,000 tested, 0.31% active | Potency, µM (highest dose often 38.3 µM), most hits filed as inhibitors | AID 540303, 2011 | cell surface uPA generation assay, qHTS; active = well fitted inhibition curve with a large enough effect; inconclusive = small, poorly fitted or top-dose-only effect; inactive = no such curve, though single readings can be large or run the other way; tested in mouse RAW 264.7 cells; also: nearly all actives have a fitted effect of over 55% in size
IL-1B inflam inh – qHTS for Inhibitors of Inflammasome Signaling: IL-1-beta AlphaLISA Primary Screen | THP-1 LPS/ATP IL-1B secretion, AlphaLISA, 16 h; hits give low values | activity change, % at 57.5 µM | 360,000 tested, 4.7% active; in the data active = activity change below about -50%; inconclusive = mostly about -30% to -49%
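Secreted IL-1B measured by AlphaLISA bead assay after 16 h compound exposure of THP-1 cells; compounds (final up to 57.5 uM) added 1 h before LPS (250 ng/mL) and ATP (1.25 mM) stimulation; lower signal means less secretion.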
HT1080NT lethal – qHTS for induction of synthetic lethality in tumor cells producing 2HG: qHTS for the HT-1080-NT fibrosarcoma cell line. 360,000 tested, 1.6% active. HT-1080-NT fibrosarcoma viability, CellTiter-Glo ATP luminescence, 48 h. Potency, µM (highest dose often 46.1 µM), usual class: cytotoxic;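 also: NT is the 2HG producing partner of a matched IDH1 knockdown line; nearly all actives have a fitted effect of over 55% in size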
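A 48-hour cytotoxicity screen used HT-1080-NT cells plated 2 hours before compound delivery. ATP-based CellTiter-Glo luminescence measured viability, normalized to DMSO and no-cell controls.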
DT40 TDP1 no CPT – qHTS for Inhibitors of human tyrosyl-DNA phosphodiesterase 1 (TDP1): qHTS in cells in absence of CPT. DT40 Tdp1-/- hTDP1 cells, no CPT, ATP luminescence, 48 h. 420,000 tested, 15% active. Potency, µM (titrated, usually from 46.2 µM), most hits filed as inhibitors; also: nearly all actives have a fitted effect of over 55% in size
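Readout: luminescence from CellTiter-Glo after 30 min in the dark at RT. Cells: DT40 Tdp1-/- with stable hTDP1, 400/well. Exposure: compounds alone, ≥48 hr, 37 °C.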
DT40 TDP1 CPT – qHTS for Inhibitors of human tyrosyl-DNA phosphodiesterase 1 (TDP1): qHTS in cells in presence of CPT; chicken DT40 Tdp1-/-;hTDP1 cells + 20 nM CPT, ATP luminescence, 48 h; Potency, µM (series often up to 46.2 µM), most hits filed as inhibitors; 420,000 tested, 12% active; AID 686979, 2013; also: nearly all actives have a fitted effect of over 55% in size
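Cell growth measured by CellTiter-Glo luminescence after a minimum 48 h, 37 C compound exposure with 20 nM CPT in Tdp1-knockout DT40 cells stably expressing hTDP1, seeded 400/well; qHTS titration format.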
HT1080 IDH1KD tx – qHTS for induction of synthetic lethality in tumor cells producing 2HG: qHTS for the HT-1080-IDH1KD cell line; HT-1080 IDH1 knockdown viability, ATP luminescence, 48 h; Potency, µM (series often up to 46.1 µM), most hits filed as cytotoxic; 360,000 tested, 2% active
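After a 2 h attachment period, IDH1KD HT-1080 cells took pin-transferred compound for 48 h at 37 °C; ATP-based luminescence after 10 min room-temperature reagent incubation reported viability.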
Numbers stand for hits; – = inactive; ? = inconclusive; · = no result given; ! = not confirmed by another sample; [ ] = remark or other dose. This is a sample that favours compounds with a hit; in the whole collection about 19% have one here. Unless noted, calls follow the shape of the dose curve; as a rule, active = well fitted curve in the direction sought with a large enough effect; inconclusive = small, poorly fitted or top-dose-only effect, or another doubt; inactive = no such curve, though single readings can be large; an effect the other way counts as inactive or inconclusive.

SMILES | uPA generation | IL-1B inflam inh | HT1080NT lethal | DT40 TDP1 no CPT | DT40 TDP1 CPT | HT1080 IDH1KD tx
CCC(CC)C(=O)N(C)c1c(C)nc2c(OCCC3CCCCC3)cccn12 | · | ? | – | 5.2µM | 7.3µM | –
COc1ccc(CCNC(=S)Nc2cccc3ccccc23)cc1 | – | – | – | 16µM | ? | –
O=C(CCn1ccc2cc(S(=O)(=O)N3CCCC3)ccc21)NCc1ccccc1 | – | – | – | – | – | –
COc1ccc(NS(=O)(=O)c2cc(NC(=O)Cc3cccs3)ccc2C)cc1 | – | – | – | – | – | –
CN(C)CCCNc1ccc(-c2n[nH]c(=O)c3ccccc23)cc1[N+](=O)[O-] | – | – | – | 23µM | 10µM | –
CC(=O)N1CCC[C@H]1C(=O)NCC1Cc2cc(C)cc(-c3ccc(Cl)cc3)c2O1 (some centres not stated) | · | · | · | – | –[9.04 µM] | ·
CC1C=CC(C)C(C(=O)c2ccccc2)C1C(=O)c1ccccc1 (configuration not stated) | · | – | – | 23µM | 13µM | –
O=C(CSc1nc2ccccc2c(=O)n1CCCN1CCOCC1)NC12CC3CC(CC(C3)C1)C2 | – | – | – | ? | ? | –
CCC1(CC)NC(=O)N(CC(=O)Nc2cccc3ccccc23)C1=O | – | – | – | – | – | –
COc1ccc(CN(C)c2ccc(-c3nc(C)no3)cc2[N+](=O)[O-])cc1 | · | · | · | 8.2µM | 10.3µM | ·
CC(C)C[C@H](NC(=O)N1CCn2c1nc1ccccc12)C(=O)NCCc1ccccc1 | – | -51 | – | ? | ? | –
CCC(CC)N1CCN(C(=O)c2cc(OC)c(OC)c(OC)c2)CC1 | – | – | – | – | – | –
O=C(Nc1ccccc1)c1cc([N+](=O)[O-])ccc1Cl | – | – | – | 28µM! | 30µM! | –
COc1ccc(/C=C/c2nc3cc(-c4ccccc4)ccc3o2)cc1O | – | – | ? | 9.2µM | 9.2µM | ?
COC(=O)c1ccc(OCC2c3cc(OC)c(OC)cc3CCN2C(=O)Cc2ccc(OC)c(OC)c2)cc1 (configuration not stated) | · | · | · | ? | 23.1µM | ·
CCn1c2ccccc2c2cc(/C=N/NC(=O)c3ccccc3)ccc21 | – | ? | ? | 16µM | 15µM | ?
CCN(c1ccccc1)S(=O)(=O)c1cccc(C(=O)NCC(c2ccc(OC)cc2)N2CCCCC2)c1 (configuration not stated) | · | – | ? | 8.2µM | 18.4µM | ?
COc1ccc(C2c3[nH]c4ccccc4c3CCN2C(=O)c2cc3ncccn3n2)c(F)c1 (configuration not stated) | – | – | – | 20.6µM | – | ?
COc1cccc(OCCOCC(O)CN2CCN(Cc3ccc(Cl)cc3)CC2)c1 (configuration not stated) | – | – | – | ? | – | –
Cn1c(Cc2cccs2)nnc1SCC(=O)Nc1ccc(C(N)=O)cc1 | – | – | – | – | – | –
C[C@]12c3[nH]c4ccc(Cl)cc4c3CCN1C(=O)[C@@H](CC(=O)NCCCn1ccnc1)C[C@@H]2C(=O)N1CCCCC1 | – | – | – | ? | ? | –
O=C1C=C(/C=C/c2ccccc2)C[C@@H](c2ccc(F)cc2)C1 | – | – | – | ? | ? | –
COC(=O)c1cc2occc2n1CC(=O)Nc1cc(OC)cc(OC)c1 | – | -52 | – | – | – | –
CC1=C(C(=O)OCCCBr)C(c2ccc3c(c2)OCO3)NC(=O)N1 (configuration not stated) | – | – | – | 23µM | 26µM | –
Cc1cc(C)c(OCCn2ccnc2)c(C)c1 | ? | – | – | 5.2µM | 6.5µM | –
SMILES | uPA generation | IL-1B inflam inh | HT1080NT lethal | DT40 TDP1 no CPT | DT40 TDP1 CPT | HT1080 IDH1KD tx
Cc1ccc(C)c(NC(=O)c2cc(S(=O)(=O)N3CCOCC3)cn2C)c1 | – | – | – | – | 15µM | –
CC(=O)NCCNC(=O)C1Cc2c(-c3ccc(Cl)cc3)ccnc2O1 (configuration not stated) | · | – | – | – | – | –
O=C(c1cn(Cc2ccccc2)nc1-c1ccccc1)N1CCN(c2ccccn2)CC1 | 4.5µM | – | ? | 5.8µM | 5.8µM | 16µM
COc1ccc(OC)c(C2=NOC(C(=O)NCc3cccnc3)C2)c1 (configuration not stated) | – | – | – | ? | ? | –
COc1ccc(CCNC(=O)COC(=O)c2cc(S(=O)(=O)N3CCOCC3)ccc2C)cc1OC | – | – | – | ? | 18µM | –
CCOC(=O)N1CCN(C(=O)CS(=O)Cc2nc(-c3ccc(OC)c(OC)c3)oc2C)CC1 (configuration not stated) | – | – | – | – | – | –
C(=Nc1ccc(/C=C/c2ccnc3ccccc23)cc1)c1cccs1 | · | · | · | 13µM | ? | ·
COc1ccc(NC(=O)c2ccc(NCCN3C(=O)CCC3=O)c([N+](=O)[O-])c2)cc1 | – | – | – | – | – | –
Nc1ccc(S(=O)(=O)c2ccccc2)nc1 | – | – | – | – | – | –
Cc1ccc(C(=O)N2CCN(c3ccc(N4CCOCC4)nn3)CC2)cc1 | – | – | – | – | – | –
Cc1cc(C(=O)N/N=C/c2ccncc2)c(C)o1 | – | – | – | – | – | –
COc1ccc(NC(=O)CCCOc2ccc(C)cc2)cc1S(=O)(=O)N1CCCCC1 | · | – | – | ? | ? | –
CCN(CC)CCn1c(=N)n(CC(=O)c2ccc(C)cc2)c2ccccc21 | – | -59 | – | 13µM | 16µM | ?
CCN(C(=O)COC(=O)CCOc1ccc(C(C)(C)C)cc1)c1c(N)n(Cc2ccccc2)c(=O)[nH]c1=O | – | – | – | 3.66µM | 11.6µM | –
